uPA generation – inhibitors of cell surface uPA generation | cell surface uPA generation assay, qHTS | Potency, µM (doses to about 38.3 µM), usual class: inhibitors | 330,000 compounds, 0.31% hits; active means well fitted inhibition curve with a large enough effect; inconclusive means small, poorly fitted or top-dose-only effect; inactive means no such curve, though single readings can be large or run the other way; tested in mouse RAW 264.7 cells; further: nearly all actives have a fitted effect of over 55% in size
TRPV1 ag – activates the human vanilloid receptor TRPV1. 320,000 compounds, 0.19% hits. Q8NER1. activation, % at 8.33 µM. AID 540275. TRPV1-expressing cells, Fluo-8 calcium influx, agonist mode; in the data active means activation above about 80%; inconclusive means between about 30% and that limit
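TRPV1-expressing cells were cultured overnight at 35.5C and loaded with Fluo-8 calcium dye for 40 to 90 min at room temperature. After a 10 s baseline, compound was added and calcium influx was read kinetically for 3 min (ex 480/em 520 nm).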
RORgamma inh – blocks mouse ROR gamma transcriptional activity; P51450; Drosophila S2 Gal4-RORgamma UAS-luciferase reporter, 20 h; Potency, µM (highest dose often 53.6 µM), hits mostly inhibitors; 310,000 compounds, 5.4% hits; AID 2551; further: nearly all actives have a fitted effect of over 60% in size
Target sequence (P51450 whole entry, looked up, the tested form may be a part): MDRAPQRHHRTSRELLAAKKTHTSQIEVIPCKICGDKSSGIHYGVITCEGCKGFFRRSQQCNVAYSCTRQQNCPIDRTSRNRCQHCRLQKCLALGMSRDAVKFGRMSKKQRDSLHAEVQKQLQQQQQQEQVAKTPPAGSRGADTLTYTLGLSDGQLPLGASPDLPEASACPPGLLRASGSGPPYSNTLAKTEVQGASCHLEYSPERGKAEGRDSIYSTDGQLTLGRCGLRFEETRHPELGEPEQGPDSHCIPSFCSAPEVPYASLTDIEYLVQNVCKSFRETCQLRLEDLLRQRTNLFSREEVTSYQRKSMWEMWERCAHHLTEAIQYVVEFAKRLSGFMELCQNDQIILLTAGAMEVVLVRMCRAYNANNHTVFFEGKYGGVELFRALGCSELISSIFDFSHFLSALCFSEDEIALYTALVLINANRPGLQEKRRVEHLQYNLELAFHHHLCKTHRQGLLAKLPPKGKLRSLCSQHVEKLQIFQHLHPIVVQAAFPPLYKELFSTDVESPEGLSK
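Read-out: Photinus luciferase luminescence; inhibitors lower reporter signal. Insect Schneider cells with Gal4-ROR gamma fusion under metallothionein promoter, UAS reporter; 700 uM final copper sulfate induction, 20 hr, ambient temperature.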
VP16 counter – counter-screen for ROR gamma inhibitors: Gal4-VP16 reporter. 310,000 compounds, 3.5% hits. Drosophila S2 Gal4-VP16 UAS-luciferase, luminescence, 20 h. AID 2546. Potency, µM (top dose mostly 53.6 µM), actives largely listed as inhibitors;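 further: Gal4-VP16 expression switched on by copper sulfate through the metallothionein promoter; nearly all actives have a fitted effect of over 50% in size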
TRPV1 PAM – enhances activation of the human vanilloid receptor TRPV1 | potentiation, % at 8.33 µM | AID 540277 | TRPV1-expressing cells, Fluo-8 calcium influx, capsaicin EC20 potentiation | Q8NER1 | 320,000 compounds, 0.02% hits; in the data active means potentiation above about 80%; inconclusive means between about 30% and that limit
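Cells expressing TRPV1 were dye-loaded with Fluo-8 and read kinetically: 10 s baseline, 3 min after compound (agonist portion), then 2 min after EC20 capsaicin (allosteric enhancer portion). Calcium-bound dye fluorescence at 480/520 nm.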
Hits are given with their value; - = inactive; ? = inconclusive; . = no result shown; [ ] = dose if it differs, or a comment. Only some compounds are listed: those with a hit (about 5.8% of all), similar ones and a draw of the others. Unless noted, the call rests on the fitted dose curve; in most records, active means well fitted curve in the direction sought with a large enough effect; inconclusive means small, poorly fitted or top-dose-only effect, or another doubt; inactive means no such curve, though single readings can be large; an effect the other way counts as inactive or inconclusive.

SMILES	uPA generation	TRPV1 ag	RORgamma inh	VP16 counter	TRPV1 PAM
S=C(NCc1ccncc1)Nc1ccccc1	-	-	-	-	-
COc1ccc(NC(=S)NCc2ccccn2)cc1OC	-	-	?	?	-
CCCCOc1ccc(CSC(CC(=O)O)C(=O)O)cc1 (configuration not stated)	-	-	2.2µM	-	-
Cc1ccc(/C=N/n2c(-c3ccco3)n[nH]c2=S)s1	-	-	8.9µM	?	-
Cc1ccc(C2/C(=C(\O)c3ccc4c(c3)OCCO4)C(=O)C(=O)N2Cc2cccnc2)cc1 (configuration not stated)	-	-	-	-	-
COc1ccc(/C=C/C2=CC(C)(C)NC(=S)N2)cc1OC	-	-	3.2µM	-	-
O=C(Nc1nc2c(Cl)ccc(Cl)c2s1)C1CC1	-	-	-	-	-
O=C(COc1ccc(Cl)cc1Cl)N/N=C/c1ccc(OC2OC(CO)C(O)C(O)C2O)cc1 (configuration not stated)	?	-	11.2µM	-	-
COc1ccccc1-n1cc(-c2ccc([N+](=O)[O-])cc2)[nH]c1=S	-	-	1.6µM	-	-
NC(=S)NNc1cccc(Cl)c1	-	-	5.6µM	16µM	-
COc1ccc(/C=C2\SC(=S)N(CCC(=O)Nc3ccc(C(=O)O)cc3)C2=O)cc1	-	-	-	-	-
O=C(c1ccc(N2C(=O)CCC2=O)cc1)N1CCN(c2ccccc2)CC1	-	-	-	-	-
CC(c1ccco1)N(C(=O)COc1ccc(Cl)cc1)c1ccccn1 (configuration not stated)	-	-	-	-	-
Cc1[nH]c2ccccc2c1C(=O)COC(=O)C1CC(O)CN1S(=O)(=O)c1ccc(Cl)cc1 (configuration not stated)	-	-	.	.	-
O=C(Cn1cncn1)N/N=C/c1cc([N+](=O)[O-])ccc1O	-	-	8.9µM	-	-
Cc1ccc(NC(=O)CN(C)Cc2nc3ccccc3c(=O)[nH]2)c(Br)c1	-	-	11µM	?	-
CC1=NN(c2ccccc2C(=O)O)C(=O)C1N=Nc1ccccc1 (configuration not stated)	-	-	-	-	-
C=CCSc1nc2sc3c(c2c(=O)n1CC)CCc1ccccc1-3	.	-	10µM	?	-
CC(C)(C)NC(=S)N/N=C/c1cccnc1	-	-	5.62µM	10µM	-
CCCn1c(=S)[nH]c2cc(C(=O)N3CCCC(C(=O)OCC)C3)ccc2c1=O (configuration not stated)	.	-	11µM	?	-
O=C(N/N=C/c1cc(Br)cc(Br)c1O)c1ccncc1	-	-	4µM	-	-
O=C(NC(=S)Nc1ccc(CN2CCOCC2)cc1)c1ccc2c(c1)OCCO2	-	-	?	?	-
C/C(=N\NC(=O)C(N)=O)c1cccc([N+](=O)[O-])c1	-	-	-	-	-
COc1cc(/C=N/NS(=O)(=O)c2ccc3ccccc3c2)ccc1OCc1ccc(C(=O)O)cc1	-	.	-	?	.
COc1ccc(N2CCN(C(=O)c3sc4ncn(CC(=O)N5CCCCC5C)c(=O)c4c3C)CC2)cc1 (configuration not stated)	-	-	-	22µM	-
SMILES	uPA generation	TRPV1 ag	RORgamma inh	VP16 counter	TRPV1 PAM
CCn1ccc(C(=O)Nc2ncc(C)s2)n1	?	-	11µM	?	-
CCc1c(C)sc(NC(=O)Cc2ccccc2OC)c1C(=O)N1CCOCC1	-	-	-	-	-
O=C(Nc1ccccc1C(=O)Nc1ccccn1)c1cccc([N+](=O)[O-])c1	-	-	-	-	-
C=C(C)CNC(=S)Nc1cccc2cnccc12	-	-	-	-	-
O=C(NNC(=S)Nc1ccccc1)c1cc(-c2cccnc2)nc2ccccc12	-	-	-	-	-
Cc1ccnc(Nc2nc(-c3ccc(O)c(O)c3)cs2)c1	-	?	11µM	5.6µM	-
O=C1C=C(Nc2cccc3cccnc23)c2ccccc2C1=O	-	-	10µM	10µM	-
COc1ccc2c(c1)-c1nc(NC(=O)c3cccs3)sc1CC2	-	-	8.91µM	?	-
S=c1[nH]nc(COc2ccccc2)n1/N=C/c1ccccc1Cl	-	-	6.31µM	12.6µM	-
Cc1cc(C)n(-c2nc(SCCN(C)C)c3c4c(sc3n2)COC(C)(C)C4)n1	.	-	5µM	7.1µM	-
O=C(COc1ncnc2ccccc12)NCC1CCCO1 (configuration not stated)	-	-	-	-	-
COc1ccccc1C(=O)N(C)c1nnc(-c2ccccc2)s1	-	-	?	-	-
O=C(Cc1ccccc1[N+](=O)[O-])N1CCc2ccccc2C1	-	-	-	-	-
CC1=C(C(N)=O)S(=O)(=O)c2ccccc21	-	-	-	-	-
C/C(=N\NC(=O)c1cccc(Cl)c1)c1cccc(NC(=O)C(C)C)c1	-	-	-	-	-
CC(=O)c1cccc(N(C(=O)CNC(=O)c2ccco2)C(C(=O)NC2CCCC2)c2ccco2)c1 (configuration not stated)	-	-	-	-	-
COc1cc(C(=O)NC(=S)Nc2ccccc2N2CCCC2)cc(OC)c1OC	-	-	4.5µM	4µM	-
Cc1ccc(/C=C(\NC(=O)c2ccccc2)C(=O)NC2CCN(Cc3ccccc3)CC2)o1	-	-	-	-	-
Cn1cc(C(=O)Nc2ccc(C#N)cc2)c2ccccc2c1=O	-	-	?	-	-
CC(C)c1onc(C(=O)NCc2ccccc2)c1[N+](=O)[O-]	-	?	-	-	-
Nc1nc(NC(=O)C(Cl)(Cl)Cl)nn1-c1ccccc1	-	-	12.6µM	?	-
CCOc1ccc(NC(=S)N(Cc2ccc(N(C)C)cc2)Cc2ccco2)cc1	-	.	?	32µM	.
COc1ccccc1NS(=O)(=O)c1cccc(C(=O)N/N=C/c2ccc3c(c2)OCCO3)c1	-	-	-	-	-
CCc1cccc(CC)c1NC(=S)NCCc1c(C)[nH]c2ccc(C)cc12	?	-	3.2µM	5µM	-
c1ccc(N2CCN(Cc3ccnc4ccccc34)CC2)cc1	.	-	-[0.365 µM]	.	-
CC(=O)OCON[N+]([O-])=NC1CCCCC1	.	.	-	-	.
C=CCn1c(=S)[nH]c2scc(-c3ccc(C)o3)c2c1=O	-	-	0.282µM	1.26µM	-
COc1ccc(-c2cc(=O)c3ccccc3o2)cc1OC	.	.	-	-	.
O=C(O)c1ccc(N/N=C/c2cc3cc4c(cc3nc2Cl)OCCO4)cc1	0.891µM	-	2.51µM	3.98µM	-
O=C(N/N=C\c1cccs1)c1sccc1-n1cccc1	-	-	1.26µM	?	-

Bioassay records deposited in PubChem BioAssay by National Center for Advancing Translational Sciences (NCATS).
